Sampled rows, rich in hits. Any-hit rate of the full collection: about 2.2%.
A549 viability – counter-screen for Nrf2 inhibitors: cytotoxicity in A549 cells; A549 ARE-Fluc cells, CellTiter-Fluor viability, 18-24 h; Potency, µM (top dose mostly 46 µM), without a hit: top-dose activity change, negative = cytotoxicity, usual class: inhibitors; 390,000 compounds, 0.16% hits; AID 504648; note: % is set by controls: 0 for no effect and ±100 for the full control effect
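Cytotoxicity counterscreen: CellTiter-Fluor fluorescence was measured in A549 ARE_Fluc cells after 18-24 h of compound exposure in a concentration series. The subsequent BugLite luminescent read reports ARE-luciferase activity.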
Nrf2 block – inhibitors of Nrf2 signaling | A549 ARE-Fluc reporter, luciferase luminescence, 18-24 h | Potency, µM (top dose mostly 46 µM), inactives show top-dose activity change, negative = inhibition, hits mostly inhibitors | 360,000 compounds, 2.1% hits; note: % is set by controls: 0 for no effect and ±100 for the full control effect; nearly all actives have a fitted effect of over 60% in size
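Reporter: ARE-Fluc in A549. Exposure: 18-24 h, 37 °C, 5% CO2, 5% FBS OPTI-MEM. Readouts: fluorescent cytotoxicity (CellTiter-Fluor), then luminescent Nrf2 signal after BugLite.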
Pin1 inhibitor – human Pin1 inhibition; Pin1 FP peptide displacement, HiFluor488, 10 min; Potency, µM (titrated, usually from 115 µM), for the others: at the top dose activity, negative = inhibition, actives largely listed as inhibitors; 390,000 compounds, 0.009% hits; active = well fitted inhibition curve with a large enough effect in the polarisation, with a control signal flat, not every such curve was filed as active; inconclusive = small, poorly fitted or top-dose-only effect, or effect the other way, or a change in a side signal; inactive = no such curve, though single readings can be large or run the other way; the % refers to the polarisation; note: % is set by controls: 0 for no effect and ±100 for the full control effect
Target sequence (Q13526 whole entry, looked up): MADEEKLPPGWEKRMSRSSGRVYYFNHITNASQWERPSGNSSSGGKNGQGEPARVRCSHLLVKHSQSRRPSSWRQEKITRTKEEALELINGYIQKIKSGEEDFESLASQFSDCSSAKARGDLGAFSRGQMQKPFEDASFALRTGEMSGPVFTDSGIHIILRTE
Nrf2 ARE act – activates Nrf2 signaling. AREc32 ARE-luciferase reporter (MCF7-derived line), luminescence, 24 h. Potency, µM (top dose mostly 46.1 µM), for the others: top-dose activation, hits mostly activators. 410,000 compounds, 0.31% hits; note: % of control where 0% means no effect; nearly all actives have a fitted effect of over 65% in size
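Luminescent ARE reporter assay in AREc32_Fluc cells: overnight plating at 37 deg C, 24 hr compound incubation, Steady-Glo added, 30 min RT before reading.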
Numbers without * were called inactive; ? = inconclusive; / = no result shown; [ ] = another dose, or the depositor's remark. Unless noted, calls come from the whole dose curve; as a rule, active = well fitted curve in the direction sought with a large enough effect; inconclusive = small, poorly fitted or top-dose-only effect, or another doubt; inactive = no such curve, though single readings can be large; an effect the other way counts as inactive or inconclusive. Potency is the fitted concentration of half-maximal effect.

SMILES	A549 viability	Nrf2 block	Pin1 inhibitor	Nrf2 ARE act
O=[N+]([O-])c1ccc(S(=O)(=O)N2CCN(c3nc(-c4cccs4)nc4ccccc34)CC2)cc1	4%	?	-1%	/
COc1ccc(-c2ccc(OC)c(C3C4C=CCCC4(C)C(=O)N3Cc3ccccc3)c2)cc1 (stereo not given)	8%	19%	-1%	/
COc1ccc(CNC(=O)c2c(N)n(CCCN3CCOCC3)c3nc4ccccc4nc23)cc1	/	16µM*	14%	-3%
CCNc1nc(C#N)nc2c1ncn2-c1cccc(Cl)c1	-15%	?	14%	/
CCc1ccc(NC(=O)C2CCN(S(=O)(=O)c3ccc4c(c3)CC(C)N4C(C)=O)CC2)cc1 (stereo not given)	-1%	16µM*	15%	2%
Cc1nc(N2CCN(C(=O)COc3ccccc3)CC2)c2c(C)c(C)sc2n1	-29%	21µM*	-5%	-1%
COc1cc(NCCCCC(C)N)c2nccc(C)c2c1 (stereo not given)	/	/	/	-6%
c1cncc(CNc2ncnc3ccc(-c4ccoc4)cc23)c1	-2%	-8%	10%	0%
COC(=O)c1ccc(N=C2S/C(=C\c3cc(C)n(-c4cccnc4)c3C)C(=O)N2C)cc1	?	26µM*	35%	0%
CCc1ccc(NC(=O)c2sc3nc(C)c(Cl)c(C)c3c2NC(=O)c2ccccc2)cc1	-5%	-1%	-2%	-2%
COc1cccc(Nc2sc(C(=O)c3ccc(F)cc3)c(N)c2C(=O)NCc2ccc(C)cc2)c1	?	/	10%	0%
O=C(Nc1nc(-c2ccccn2)cs1)c1cccc(-n2cnnn2)c1	-7%	7.3µM*	27%	0%
CCc1ccc(NS(=O)(=O)c2c(-c3ccccc3)csc2C(=O)OC)cc1	-10%	-19%	?	10%
CC(=O)N1CC(C)Sc2ccc(S(=O)(=O)NCCc3ccc(C)cc3)cc21 (stereo not given)	-11%	7.3µM*	-1%	0%
O=C(Cn1cc(SCc2ccc(F)cc2)c2ccccc21)N1CCCC1	-2%	?	-7%	5%
CCc1ccc(/C=C2\SC(=S)N(CCCC(=O)Nc3ccccn3)C2=O)cc1	-13%	23µM*	?	-3%
COc1ccc(CNC(=O)c2cc(S(=O)(=O)N3CCCCC3)ccc2Cl)cc1OC	0%	16µM*	2%	3%
Cc1nc2scc(-c3ccccc3)c2c(=O)n1N=C1C=CC(=O)C=C1	-10%	-13%	-11%	10µM*
CSc1ncc(Cl)c(C(=O)Nc2ccc(NC(C)=O)cc2)n1	1%	-3%	-3%	0%
O=C(COc1ncnc2ccccc12)Nc1cccc(S(=O)(=O)N2CCOCC2)c1	-3%	5%	1%	0%
COC(=O)C(NNc1ccc(F)cc1)(NC(=O)c1ccccc1)C(F)(F)F (stereo not given)	-3%	23µM*	-10%	1%
Fc1ccc(NC(=S)N2CCN(C/C=C/c3ccccc3)CC2)c(F)c1	-30%	21µM*	9%	6%
CC(C)c1ccc(S(=O)(=O)/N=C2/C=C(Sc3ncn[nH]3)C(=O)c3ccccc32)cc1	?	18µM*	/	-3%
O=C(C1CC1)N1CCc2cc(Br)cc(S(=O)(=O)N3CCN(c4cccc(C(F)(F)F)c4)CC3)c21	?	-11%[9.27 µM]	3%	0%
O=C(Nc1ccccc1C(=O)OCc1cc(=O)n2ccsc2n1)c1cccc(F)c1	4%	/	-1%	-1%
SMILES	A549 viability	Nrf2 block	Pin1 inhibitor	Nrf2 ARE act
N#Cc1cccc(NC(=O)C2CCN(S(=O)(=O)c3ccc4[nH]c(=O)ccc4c3)CC2)c1	5%	/	1%	0%
COc1ccc(/C=C/C(=O)Nc2ccc(C)c(S(=O)(=O)N3CCOCC3)c2)cc1	-10%	23µM*	35%	0%
O=C(OCc1nnc(-c2ccccc2)o1)c1ccc(Cl)cc1	1%	17%	-8%	0%
CCc1ccc(NC(=O)CC2C(=O)N(c3cccc(C)c3)C(=O)N2Cc2cccs2)cc1 (stereo not given)	1%	-20%	1%	6%
Cc1cccc(Oc2cc([N+](=O)[O-])cc3c2C(=O)Nc2ccccc2O3)c1	-13%	16µM*	?	7%
O=C(NCc1ccccc1)NC1COc2ccccc2C1 (stereo not given)	21%	/	2%	2%
COc1ccc(C(=O)Nc2cccc(-c3nc4ncccc4o3)c2C)cc1OC	?	18µM*	0%	0%
COc1ccc(-c2ccc(C3C4C=CCC(C)C4C(=O)N3Cc3ccccc3)c(F)c2)cc1 (stereo not given)	-8%	?	9%	/
Cc1nc2ncnn2c(C)c1CCC(=O)NCc1ccccc1Cl	-7%	2%	?	0%
CC(=O)Nc1ccc(NS(=O)(=O)c2cc([N+](=O)[O-])ccc2C)cc1	3%	18%	-4%	0%
CCCN(CCC)Cc1c(C(=O)N/N=C/c2ccc(Br)cc2)nnn1-c1nonc1N	?	16µM*	1%	-1%
Cc1ccc(C(=O)c2cn(Cc3ccccc3)c3nc(C)ccc3c2=O)cc1	-3%	-4%	34%	1%
Cc1cc(C)c(OCC(=O)N(Cc2ccco2)Cc2ccco2)c(C)c1	0%	-20%	1%	0%
Cn1nc([N+](=O)[O-])nc1S(C)(=O)=O	-8%	23µM*	?	-2%
CCOCCCN1C(=O)c2[nH]nc(-c3ccccc3O)c2C1c1ccc(CC)cc1 (stereo not given)	-3%	5%	0%	-1%
O=C(Nc1ccc(F)cc1)c1cccc(N2CCCS2(=O)=O)c1	1%	?	0%	8%
CCOc1ncccc1C(=O)Nc1ccc(C(=O)Nc2ccc(OC)cc2)cc1	-15%	8.2µM*	2%	-1%
COc1cc(NC(=O)CSc2nc(-c3ccc(C(C)C)cc3)no2)cc(OC)c1	-1%	?	0%	-1%
O=S(=O)(c1ccccc1)n1nc(-c2ccco2)nc1NCc1ccccc1	5%	23%	0%	8%
Cc1c(CC(=O)NCCCC(=O)O)c(=O)oc2cc3c(cc12)CCC(C)(C)O3	15%	18µM*	-5%	-3%
